# Measured values as given in the supplement of paper PMC12669032.
# A number with no mark means an inactive call.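 How the source made its calls: active = AUC reduced over 20% with Padj below 0.05 in at least 2 of 3 replicates; inactive = otherwise.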
# Test system: Bifidobacterium longum subsp. longum
# Assay: growth AUC relative to DMSO control (median of replicates) (fraction); higher = more growth (less inhibition), active = hit call of the paper
# Conditions: 20 µM; 24 h
# How it was run: (§1)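 Starting at OD600 0.05, gut bacterial monocultures in mGAM were grown anaerobically at 37 °C with 20 µM compound (1% DMSO) under pierced gas-permeable seals. OD600 was read every hour for 24 h, and the lowest OD of each curve was set to 0. Area under the growth curve was normalised to the plate median of solvent-only wells, or to row and column medians on the industrial chemical plate, and the median of three biological replicates grown on separate days is given.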
row,Structure (SMILES),growth AUC
1,C=CCN=C=S,0.999
2,COC(=O)c1ccccc1S(=O)(=O)NC(=O)Nc1nc(C)cc(C)n1,1.1
3,CNC(=O)O/N=C(\SC)C(=O)N(C)C,0.957
4,CC(Cc1ccc(C(C)(C)C)cc1)CN1CCCCC1 (stereo not given),0.99
5,CC1=NNC(=O)N(/N=C/c2cccnc2)C1,0.993
6,c1ccc(-c2ccccc2)cc1,1.03
7,CN1CSC(=S)N(C)C1,1.01
8,COC(=O)NC(=S)Nc1ccccc1NC(=S)NC(=O)OC,0.958
9,C=CC1(C)OC(=O)N(c2cc(Cl)cc(Cl)c2)C1=O (stereo not given),0.917
10,ClC1=C(Cl)C2(Cl)C3C4C=CC(C4)C3C1(Cl)C2(Cl)Cl (stereo not given),0.998
11,CC(C)OP(=O)(OC(C)C)SCc1ccccc1,0.902

# Test system: Clostridium difficile
# Assay: as above
# Conditions: 20 µM; 24 h
# How it was run: as §1
row,Structure (SMILES),growth AUC
1,CCC(C)(c1ccc(O)cc1)c1ccc(O)cc1,0.997
2,C[n+]1ccc(-c2cc[n+](C)cc2)cc1.O.[Cl-].[Cl-],0.947
3,C=CCC1=C(C)C(OC(=O)C2C(C=C(C)C)C2(C)C)CC1=O (mixture of isomers),0.962
4,CCOP(=S)(OCC)SCS(=O)CC (stereo not given),0.972
5,CC1=C(C(=O)Nc2ccccc2)SCCO1,1
6,CC(C)Nc1nc(Cl)nc(NC(C)C)n1,0.986
7,CNC(=O)Oc1cc(C)cc(C(C)C)c1,0.93
8,C=CCN(CC=C)C(=O)C(Cl)Cl,0.973
9,CCS(=O)Cc1ccccc1OC(=O)NC (stereo not given),0.979
10,CNC1=C(c2cccc(C(F)(F)F)c2)C(=O)C(c2ccccc2)O1 (stereo not given),1.08
11,CC/C(=N\OC/C=C/Cl)C1=C(O)CC(C2CCOCC2)CC1=O (stereo not given),1.01
12,CC(COc1ccc(Oc2ccccc2)cc1)Oc1ccccn1 (stereo not given),0.99
13,COCCOC(=O)C(C#N)(C(=O)c1ccccc1C(F)(F)F)c1ccc(C(C)(C)C)cc1 (stereo not given),0.943
14,O=c1oc2ccccc2c(O)c1C1CC(c2ccc(OCc3ccc(C(F)(F)F)cc3)cc2)Cc2ccccc21 (mixture of isomers),0.0158 (active)
15,CN(C)C1CSSSC1.O=C(O)C(=O)O,1.05
16,OC(c1ccc(Cl)cc1)(c1ccc(Cl)cc1)C(Cl)(Cl)Cl,1.03
17,Cc1cc(C2CC2)nc(Nc2ccccc2)n1,0.959
18,CCC(CC)Nc1c([N+](=O)[O-])cc(C)c(C)c1[N+](=O)[O-],0.962
19,CCCSC(=O)N(CCC)CCC,1.01
20,C[C@@H](Oc1ccc(Cl)cc1Cl)C(=O)O,0.949

row,Structure (SMILES),growth AUC
1,CCOP(=S)(OCC)Oc1cc(-c2ccccc2)on1,1.02
2,O=C(O)c1cc(Cl)ccc1Cl,1.02
3,OCC(O)CCl (stereo not given),1.01
4,Cc1ccc2nc3sc(=O)sc3nc2c1,1.02
5,CC(Cl)(Cl)C(=O)O,0.999
6,CCNc1nc(NC(C)C(C)C)nc(SC)n1 (stereo not given),1
7,CCCCCCCC(=O)Oc1c(I)cc(C#N)cc1I,0.998
8,COP(=S)(OC)Oc1cc(Cl)c(Br)cc1Cl,0.966
9,C=CCN=C=S,1.01
10,COC(=O)c1ccccc1S(=O)(=O)NC(=O)Nc1nc(C)cc(C)n1,1
11,CNC(=O)O/N=C(\SC)C(=O)N(C)C,0.965
12,CC(Cc1ccc(C(C)(C)C)cc1)CN1CCCCC1 (stereo not given),0.971
13,CC1=NNC(=O)N(/N=C/c2cccnc2)C1,1.07
14,c1ccc(-c2ccccc2)cc1,0.948
15,CN1CSC(=S)N(C)C1,0.976
16,COC(=O)NC(=S)Nc1ccccc1NC(=S)NC(=O)OC,0.951
17,C=CC1(C)OC(=O)N(c2cc(Cl)cc(Cl)c2)C1=O (stereo not given),1.02
18,ClC1=C(Cl)C2(Cl)C3C4C=CC(C4)C3C1(Cl)C2(Cl)Cl (stereo not given),1.02
19,CC(C)OP(=O)(OC(C)C)SCc1ccccc1,0.968
